The text below walks through data of PubChem BioAssay (Tox21).

Molecules are shown by their SMILES. A number with no mark means an inactive call. Results filed as inconclusive are left out. Activity calls are given as the source filed them. Calls come from the whole dose curve; as a rule, active = well fitted curve in the direction sought with a large enough effect in the repeat runs; inconclusive = weak or mixed curves; inactive = no such curve, though single readings can be large; an effect the other way counts as inactive or inconclusive.

The nature of assay [1]: Human pregnane X receptor (PXR) small molecule agonists, qHTS cell viability counter screen (AID 1346977). Note: nearly all actives have a fitted effect of over 50% in size. Summed up: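 Same-well viability read: CellTiter-Fluor added after 23 hr compound exposure, fluorescence measured 1 hr later. Cells were PXR-Luc HepG2 seeded at 2,000/well in 5% charcoal-stripped FBS medium, rested 5 hr before dosing at 37 C.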
Assay [2] is described as follows: Caspase-3/7 induction in HepG2 cells by small molecules, qHTS assay (AID 1346978). Note: nearly all actives have a fitted effect of over 15% in size. Summed up:
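Caspase-3/7 induction was measured by Caspase-Glo 3/7 luminescence (30 min, room temperature) after a 17 hr compound exposure of wild-type HepG2 cells seeded at 2,000 per well and pre-incubated 5 hr.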
(In qHTS, concentration-response curves come from the screen itself.)

The nature of assay [3]: Caspase-3/7 induction in CHO-K1 cells by small molecules, qHTS assay (AID 1346980). Note: nearly all actives have a fitted effect of over 15% in size. The essentials:
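Luminescent Caspase-Glo 3/7 read (30min, room temperature) quantified apoptosis induction. Cells were wild-type CHO-K1, treated with compound for 17hr at 37 C and 5% CO2.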

Assay [4] can be described thus: Caspase-3/7 induction in HepG2 cells by small molecules, qHTS cell viability counter screen (AID 1346981). Note: series mostly up to about 92 µM; nearly all actives have a fitted effect of over 30% in size. The essentials: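 Counter screen for cytotoxicity: HepG2 exposed 16 hr to compounds, then CellTiter-Fluor viability signal (fluorescence, 1 hr reagent incubation).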
Assay [5] addresses Nuclear receptor subfamily 1 group I member 2 (Homo sapiens) (UniProt O75469). The assay is described as follows: Human pregnane X receptor (PXR) small molecule agonists, qHTS assay (AID 1346982). Note: nearly all actives have a fitted effect of over 35% in size. Note: potency is the fitted concentration of half-maximal effect. The essentials:
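Luminescence (ONE-Glo, 30 min RT) after 24 hr compound exposure of PXR-Luc HepG2 cells; cells rested 5 hr post-plating in 5% charcoal-stripped FBS medium.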

Assay [6] concerns the target Cytochrome P450 2C19 (Homo sapiens) (UniProt P33261). The assay is described as follows: Cytochrome P450 Family 2 Subfamily C Member 19 (CYP2C19) small molecule antagonists: luciferase reporter qHTS assay (AID 1671197). Note: nearly all actives have a fitted effect of over 65% in size. Note: potency is the fitted concentration of half-maximal effect. Summed up: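 Relative luminescence units recorded 20 min after the detection reagent stopped a 1 h, 37C CYP2C19 reaction on proluciferin substrate, which was started by NADPH regeneration following 10 min room-temperature compound preincubation; ketoconazole positive control.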
For orientation: A reporter such as luciferase makes a cellular process visible.

The target of assay [7] is Cytochrome P450 2C9 (Homo sapiens) (UniProt P11712). Briefly: Cytochrome P450 Family 2 Subfamily C Member 9 (CYP2C9) small molecule antagonists: luciferase reporter qHTS assay (AID 1671198). Note: nearly all actives have a fitted effect of over 50% in size. Note: potency is the fitted concentration of half-maximal effect. Summed up:
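Enzyme-substrate mix preincubated with compound 10 min at room temperature; reaction started with NADPH regeneration solution, 1 h 37C. Luminescent luciferin product read after 20 min detection reagent.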

Assay [8] addresses Cytochrome P450 1A2 (Homo sapiens) (UniProt P05177). Briefly: Cytochrome P450 Family 1 Subfamily A Member 2 (CYP1A2) small molecule antagonists: luciferase reporter qHTS assay (AID 1671199). Note: nearly all actives have a fitted effect of over 50% in size. Note: potency is the fitted concentration of half-maximal effect. The essentials:
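Signal from luciferin formed by CYP1A2 from a proluciferin substrate is read as luminescence, expressed in relative luminescence units. Compounds sit with enzyme 10 min, NADPH-driven reaction runs 1 h, all at room temperature.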

In assay [9] the target is Cytochrome P450 3A4 (Homo sapiens) (UniProt P08684). Briefly: Cytochrome P450 Family 3 Subfamily A Member 4 (CYP3A4) small molecule antagonists: luciferase reporter qHTS assay (AID 1671201). Note: nearly all actives have a fitted effect of over 50% in size. Note: potency is the fitted concentration of half-maximal effect. Summed up:
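Recombinant human CYP3A4 converts a proluciferin substrate to luciferin over 1 h at room temperature after NADPH regeneration solution is added (compound preincubated 10 min); detection reagent stops reaction, luminescence read 20 min later as relative units.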

Assay [10] is described as follows: Caspase-3/7 induction in CHO-K1 cells by small molecules, qHTS cell viability counter screen (AID 1346979). Note: nearly all actives have a fitted effect of over 35% in size. Note: potency is the fitted concentration of half-maximal effect. Summed up:
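Cytotoxicity counter screen: CellTiter-Fluor added to compound-treated wild-type CHO-K1 cells at 16 h (37C, 5% CO2), fluorescence measured 1 h later; same wells as caspase-3/7 measurement.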

Assay [11] concerns the target Nuclear receptor subfamily 1 group I member 2 (Rattus norvegicus) (UniProt Q9R1A7). The assay is described as follows: Rat pregnane X receptor (rPXR) activation by small molecules, qHTS assay (AID 1346983). Note: nearly all actives have a fitted effect of over 20% in size. Note: potency is the fitted concentration of half-maximal effect. The note with it: rPXR luciferase reporter cells, One-Glo luminescence, 24 h; max activation: stronger effect = higher value. Summed up: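 Luminescent readout (One-Glo luciferase, 30 min room temperature) followed 24 hr compound treatment at 37 C of rPXR cells plated 2,000 per well and preincubated 5hr; qHTS format with compounds delivered in DMSO.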

Assay [12] concerns the target Nuclear receptor subfamily 1 group I member 2 (Homo sapiens) (UniProt O75469). Briefly: CYP3A4 induction through human pregnane X receptor (PXR) by small molecules, qHTS assay (AID 1346984). Note: nearly all actives have a fitted effect of over 40% in size. Note: potency is the fitted concentration of half-maximal effect. The essentials:
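DPX-2 reporter cells; 24h cpd, 37C; Luciferin-IPA 3uM final x3h; One-Glo 30 min RT; lumi read.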

In assay [13] the target is Cytochrome P450 2D6 (Homo sapiens) (UniProt P10635). The assay is described as follows: Cytochrome P450 Family 2 Subfamily D Member 6 (CYP2D6) small molecule antagonists: luciferase reporter qHTS assay (AID 1671196). Note: nearly all actives have a fitted effect of over 50% in size. Note: potency is the fitted concentration of half-maximal effect. The essentials:
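Inhibition of CYP2D6 was gauged by loss of luminescence, since light produced tracks the luciferin generated from a proluciferin substrate. A 10 min room-temperature preincubation preceded 1 h NADPH-supported turnover.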

The target of assay [14] is Voltage-gated inwardly rectifying potassium channel KCNH2 (Homo sapiens) (UniProt Q12809). Briefly: Human Ether-a-go-go-Related Gene (hERG) channel small molecule antagonists: fluorescence cell-based qHTS assay (AID 1671200). Note: nearly all actives have a fitted effect of over 50% in size. Note: potency is the fitted concentration of half-maximal effect. Summed up: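 Thallium flux as potassium surrogate: FluxOR II dye loaded 1 h at room temperature into hERG-expressing U2OS cells, then stimulus buffer added after 10 min. Kinetic 480 nm excitation/540 nm emission read, 2 min.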
Chain of Voltage-gated inwardly rectifying potassium channel KCNH2 (Homo sapiens) (Q12809 whole entry, looked up): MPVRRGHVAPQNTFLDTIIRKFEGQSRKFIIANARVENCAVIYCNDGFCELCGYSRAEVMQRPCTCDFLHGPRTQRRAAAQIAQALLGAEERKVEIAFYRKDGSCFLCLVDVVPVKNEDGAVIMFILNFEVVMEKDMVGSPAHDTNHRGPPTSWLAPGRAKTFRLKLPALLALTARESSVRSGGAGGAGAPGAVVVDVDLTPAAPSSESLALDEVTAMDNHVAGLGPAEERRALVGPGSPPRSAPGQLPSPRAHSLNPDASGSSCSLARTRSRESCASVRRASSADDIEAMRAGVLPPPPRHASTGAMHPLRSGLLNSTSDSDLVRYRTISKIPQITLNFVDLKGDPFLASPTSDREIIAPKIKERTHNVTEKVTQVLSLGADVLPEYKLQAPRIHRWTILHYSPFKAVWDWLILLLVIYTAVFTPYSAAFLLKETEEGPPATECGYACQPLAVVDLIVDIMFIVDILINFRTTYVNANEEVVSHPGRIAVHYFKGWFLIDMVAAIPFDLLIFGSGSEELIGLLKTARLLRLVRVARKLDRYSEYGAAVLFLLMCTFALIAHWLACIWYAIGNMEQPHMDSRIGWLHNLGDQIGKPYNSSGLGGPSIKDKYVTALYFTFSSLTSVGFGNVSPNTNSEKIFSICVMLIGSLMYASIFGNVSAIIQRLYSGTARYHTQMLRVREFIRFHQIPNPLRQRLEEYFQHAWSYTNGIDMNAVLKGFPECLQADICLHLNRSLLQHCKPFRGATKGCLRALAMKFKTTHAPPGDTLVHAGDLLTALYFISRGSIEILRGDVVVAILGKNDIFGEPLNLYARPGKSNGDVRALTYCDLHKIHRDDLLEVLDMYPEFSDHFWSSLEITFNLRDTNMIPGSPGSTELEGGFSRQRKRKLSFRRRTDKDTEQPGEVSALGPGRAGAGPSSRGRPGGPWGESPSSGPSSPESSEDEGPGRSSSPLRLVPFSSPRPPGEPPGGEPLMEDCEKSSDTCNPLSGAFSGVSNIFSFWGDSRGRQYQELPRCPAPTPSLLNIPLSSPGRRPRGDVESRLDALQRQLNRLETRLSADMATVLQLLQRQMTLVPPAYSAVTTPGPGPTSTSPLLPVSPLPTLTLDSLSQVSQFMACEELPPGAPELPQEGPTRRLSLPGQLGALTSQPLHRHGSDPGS
For orientation: Block of hERG is tested as a sign of cardiac risk.
% is set by controls: 0 for no effect and ±100 for the full control effect.

Chain of Cytochrome P450 2C9 (Homo sapiens) (P11712 whole entry, looked up): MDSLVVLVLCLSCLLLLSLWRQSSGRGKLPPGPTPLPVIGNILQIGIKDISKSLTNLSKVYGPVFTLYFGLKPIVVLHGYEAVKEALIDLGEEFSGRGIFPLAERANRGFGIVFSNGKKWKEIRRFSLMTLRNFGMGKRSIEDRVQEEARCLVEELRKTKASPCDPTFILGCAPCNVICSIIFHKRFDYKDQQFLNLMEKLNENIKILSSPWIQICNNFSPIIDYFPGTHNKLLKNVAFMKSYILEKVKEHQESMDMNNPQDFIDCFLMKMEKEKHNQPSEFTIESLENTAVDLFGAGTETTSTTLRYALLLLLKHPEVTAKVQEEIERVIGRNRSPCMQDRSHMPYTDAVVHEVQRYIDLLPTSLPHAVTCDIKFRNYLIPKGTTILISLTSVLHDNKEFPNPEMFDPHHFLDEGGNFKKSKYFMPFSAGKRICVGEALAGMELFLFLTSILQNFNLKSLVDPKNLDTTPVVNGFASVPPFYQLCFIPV
Chain of Cytochrome P450 3A4 (Homo sapiens) (P08684 whole entry, looked up): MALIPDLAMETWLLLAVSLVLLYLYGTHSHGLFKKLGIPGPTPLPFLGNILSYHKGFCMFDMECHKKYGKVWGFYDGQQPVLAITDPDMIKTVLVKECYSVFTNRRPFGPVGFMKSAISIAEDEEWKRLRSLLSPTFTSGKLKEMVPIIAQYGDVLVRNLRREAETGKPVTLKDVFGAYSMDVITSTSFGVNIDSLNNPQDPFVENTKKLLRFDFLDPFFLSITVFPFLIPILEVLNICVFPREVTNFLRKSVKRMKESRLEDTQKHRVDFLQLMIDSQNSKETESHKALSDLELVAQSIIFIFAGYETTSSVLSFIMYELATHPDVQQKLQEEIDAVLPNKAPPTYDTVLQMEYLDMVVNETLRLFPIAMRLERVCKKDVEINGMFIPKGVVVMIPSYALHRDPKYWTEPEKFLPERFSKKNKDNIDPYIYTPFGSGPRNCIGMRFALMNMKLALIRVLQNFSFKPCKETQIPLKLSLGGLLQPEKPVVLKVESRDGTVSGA
Chain of Nuclear receptor subfamily 1 group I member 2 (Rattus norvegicus) (Q9R1A7 whole entry, looked up): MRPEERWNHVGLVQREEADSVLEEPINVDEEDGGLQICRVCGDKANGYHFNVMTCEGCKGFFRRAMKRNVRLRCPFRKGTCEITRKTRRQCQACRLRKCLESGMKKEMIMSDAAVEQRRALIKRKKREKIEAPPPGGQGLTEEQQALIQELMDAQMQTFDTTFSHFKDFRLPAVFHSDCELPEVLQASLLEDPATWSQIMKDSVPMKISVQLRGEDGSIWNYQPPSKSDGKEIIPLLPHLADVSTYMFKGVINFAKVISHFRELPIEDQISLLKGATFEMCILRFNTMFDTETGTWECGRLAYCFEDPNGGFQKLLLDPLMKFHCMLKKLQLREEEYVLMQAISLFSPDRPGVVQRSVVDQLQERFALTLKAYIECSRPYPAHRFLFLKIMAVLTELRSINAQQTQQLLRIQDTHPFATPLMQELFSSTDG
Chain of Cytochrome P450 2D6 (Homo sapiens) (P10635 whole entry, looked up): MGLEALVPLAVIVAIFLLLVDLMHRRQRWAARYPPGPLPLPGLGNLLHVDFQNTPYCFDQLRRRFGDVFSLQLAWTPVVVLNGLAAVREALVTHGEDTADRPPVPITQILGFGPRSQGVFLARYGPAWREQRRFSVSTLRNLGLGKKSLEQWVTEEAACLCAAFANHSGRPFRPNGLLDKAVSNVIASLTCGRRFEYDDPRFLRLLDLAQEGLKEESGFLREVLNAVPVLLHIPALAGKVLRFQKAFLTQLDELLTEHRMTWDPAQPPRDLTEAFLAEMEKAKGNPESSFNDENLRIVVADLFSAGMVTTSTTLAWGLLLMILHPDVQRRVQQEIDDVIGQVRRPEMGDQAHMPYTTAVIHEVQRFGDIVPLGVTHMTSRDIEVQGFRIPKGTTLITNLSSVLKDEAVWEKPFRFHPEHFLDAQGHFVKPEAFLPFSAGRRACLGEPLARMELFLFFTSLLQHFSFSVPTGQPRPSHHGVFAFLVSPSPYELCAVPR
Chain of Cytochrome P450 1A2 (Homo sapiens) (P05177 whole entry, looked up): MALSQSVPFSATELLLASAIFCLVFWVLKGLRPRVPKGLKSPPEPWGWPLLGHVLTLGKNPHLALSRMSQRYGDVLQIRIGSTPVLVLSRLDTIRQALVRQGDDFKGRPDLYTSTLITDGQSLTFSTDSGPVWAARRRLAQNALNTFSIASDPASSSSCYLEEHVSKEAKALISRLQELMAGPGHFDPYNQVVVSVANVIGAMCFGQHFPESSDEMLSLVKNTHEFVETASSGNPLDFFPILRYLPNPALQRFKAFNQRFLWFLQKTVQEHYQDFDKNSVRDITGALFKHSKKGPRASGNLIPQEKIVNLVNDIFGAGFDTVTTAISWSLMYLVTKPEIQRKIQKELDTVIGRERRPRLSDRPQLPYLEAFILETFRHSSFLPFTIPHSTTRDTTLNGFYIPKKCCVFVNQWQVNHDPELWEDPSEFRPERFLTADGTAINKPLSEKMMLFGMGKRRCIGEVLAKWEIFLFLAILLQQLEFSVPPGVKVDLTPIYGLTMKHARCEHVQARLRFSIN
Chain of Cytochrome P450 2C19 (Homo sapiens) (P33261 whole entry, looked up): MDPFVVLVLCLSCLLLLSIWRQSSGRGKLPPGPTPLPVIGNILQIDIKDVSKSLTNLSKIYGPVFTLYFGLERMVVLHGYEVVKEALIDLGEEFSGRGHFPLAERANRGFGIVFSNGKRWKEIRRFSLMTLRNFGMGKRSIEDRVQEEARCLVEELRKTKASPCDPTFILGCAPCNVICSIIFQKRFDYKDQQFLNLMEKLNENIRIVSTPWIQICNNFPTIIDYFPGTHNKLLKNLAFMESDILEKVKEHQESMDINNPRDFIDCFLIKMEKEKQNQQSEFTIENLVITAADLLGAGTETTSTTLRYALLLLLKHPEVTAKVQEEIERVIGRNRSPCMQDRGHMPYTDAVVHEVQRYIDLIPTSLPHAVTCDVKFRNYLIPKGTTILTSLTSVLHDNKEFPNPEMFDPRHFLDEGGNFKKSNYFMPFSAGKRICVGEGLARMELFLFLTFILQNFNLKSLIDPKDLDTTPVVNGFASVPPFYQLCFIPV
Chain of Nuclear receptor subfamily 1 group I member 2 (Homo sapiens) (O75469 whole entry, looked up): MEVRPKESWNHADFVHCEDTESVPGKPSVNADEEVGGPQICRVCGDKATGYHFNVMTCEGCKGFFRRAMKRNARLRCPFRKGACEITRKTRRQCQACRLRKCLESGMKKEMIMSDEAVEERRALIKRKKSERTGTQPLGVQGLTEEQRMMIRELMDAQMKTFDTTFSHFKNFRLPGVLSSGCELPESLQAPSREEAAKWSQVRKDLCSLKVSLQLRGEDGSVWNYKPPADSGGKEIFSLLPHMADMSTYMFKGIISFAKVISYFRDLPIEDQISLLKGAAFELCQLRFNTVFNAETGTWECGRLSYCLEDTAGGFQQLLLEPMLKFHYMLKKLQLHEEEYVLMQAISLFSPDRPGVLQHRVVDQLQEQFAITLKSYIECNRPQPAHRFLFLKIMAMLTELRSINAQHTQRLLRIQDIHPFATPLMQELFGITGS

Turning to `Cc1cc(C)n(CO)n1`, the Potency entry in assay [1], in assay [2], in assay [3], in assay [4], in assay [5] and in [6] was “inactive” throughout. Further, the Potency entry in assay [7], in assay [8] and in assay [9] was “inactive” each time.
For `Cc1cc(N)n(-c2ccccc2)n1`, the Potency entry in assay [1], in [2], in assay [10] and in assay [3] was “inactive” in each case. The Potency in assay [6] is 28.3 µM (active); in [8], 39.9 µM (active).
Consider `CC[C@H](NC(C)C)[C@H](O)c1ccc(O)c2[nH]c(=O)ccc12`, for which the Potency entry in [1], in [2], in assay [3], in assay [4], in [5] and in [12] was “inactive” in each case. Also, the Potency result in assay [6], in [7], in [8] and in assay [9] was “inactive” each time. For the same molecule, the max activation in [11] is -3.27%.
`CC(=O)OCC(=O)[C@@]1(O)CC[C@H]2[C@@H]3CCC4=CC(=O)C=C[C@]4(C)[C@@]3(F)[C@@H](O)C[C@@]21C`: the Potency result in assay [1], in assay [2], in [3], in assay [4], in assay [5] and in assay [13] was “inactive” each time. Moreover, the Potency entry in assay [6] and in assay [14] was “inactive” throughout. For the same molecule, the Potency in [11] is 8.91 µM (active); in [12], 0.631 µM (active).
In the case of `CC1(C)[C@@H]2CC[C@]3(C2)[C@@H]1C(=O)CCC3(C)C`, the Potency result in assay [1], in assay [2], in [3], in assay [4], in assay [8] and in [14] was “inactive” each time. Further, the Potency is 9.69 µM (active) in assay [5], 31.7 µM (active) in assay [13], 39.9 µM (active) in assay [6] and 17.8 µM (active) in [9].
For the molecule `O=C(OCCCCCOC(=O)c1ccccc1)c1ccccc1`, the Potency entry in assay [1], in assay [2], in [3], in assay [4], in assay [5] and in assay [14] was “inactive” in each case. Moreover, the Potency result in assay [9] is “inactive”. Besides, the Potency was 56.4 µM (active) in assay [6], 11.2 µM (active) in [7] and 7.96 µM (active) in [8].
Consider `CC(C)(O)C(=O)O`, for which the Potency result in assay [1], in assay [2], in assay [3], in [4], in assay [5] and in [6] was “inactive” each time. Also, the Potency entry in [7], in assay [14] and in assay [9] was “inactive” throughout.
For the molecule `CCCCCCCCCCCCCCCCN`, the Potency entry in assay [1], in assay [2], in assay [3], in assay [4], in assay [5] and in assay [12] was “inactive” each time. In addition, the Potency result in assay [8] and in assay [14] was “inactive” each time. Besides, the max activation in [11] was -4.68%.
As to `C[C@H](N)C(=O)N[C@@H](C)C(=O)NC1[C@H]2CN(c3nc4c(cc3F)c(=O)c(C(=O)O)cn4-c3ccc(F)cc3F)C[C@@H]12` (stereo partly drawn), the Potency entry in assay [2], in assay [3], in assay [13], in [6], in assay [7] and in [14] was “inactive” each time. Besides, the Potency in assay [10] is 7.5 µM (active); in assay [5], 21.1 µM (active); in [9] it was 12.3 µM (active).
For `N#Cc1ccc(CC(=O)c2cccc(C(F)(F)F)c2)cc1`, the Potency result in assay [1], in assay [2], in assay [3], in [4] and in assay [9] was “inactive” each time. Further, the Potency in assay [13] is 63.3 µM (active); in assay [6] it was 20 µM (active); in [7] it was 35.6 µM (active); in assay [8], 25.2 µM (active); in [14], 27.5 µM (active).
With `C=C[Si]1(C)O[Si](C)(C=C)O[Si](C)(C=C)O[Si](C)(C=C)O1` (stereo not drawn), the Potency result in assay [1], in [2], in assay [3] and in assay [14] was “inactive” throughout. Further, the Potency in assay [6] was 63.3 µM (active).
